From PubChem BioAssay (NCATS)
“And” between values parts separate entries of the source, which are not always exact repeats. Equal entries are not always repeated. Inconclusive results are not listed. The source made the active and inactive calls. Calls follow the shape of the dose curve; as a rule, active = well fitted curve in the direction sought with a large enough effect; inconclusive = small, poorly fitted or top-dose-only effect, or another doubt; inactive = no such curve, though single readings can be large; an effect the other way counts as inactive or inconclusive.

How the values were obtained:
[1] = qHTS of pediatric cancer cell lines to identify multiple opportunities for drug repurposing: Primary screen for A673 cells (AID 1347092); also: nearly all actives have a fitted effect of over 45% in size; also: potency is read from the fitted curve at half-maximal effect
Summary of the method: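 Titration-based qHTS on A673 cells: MIPE compounds spanned 11 points (0.78 nM to 46 µM final), NPC compounds 8 points (0.59 nM to 46 µM final). Viability after 48 h was measured by ATP luminescence.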

[2] = qHTS of pediatric cancer cell lines to identify multiple opportunities for drug repurposing: Primary screen for SK-N-MC cells (AID 1347093); also: potency is read from the fitted curve at half-maximal effect
Summary of the method: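 Metabolically active cells were quantified by ATP-dependent luminescence (CellTiter-Glo, 15 min at room temperature) following 48 h treatment. Cells had been plated at 500-1,000 per well and settled for 5 h beforehand.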

[3] = qHTS of pediatric cancer cell lines to identify multiple opportunities for drug repurposing: Primary screen for BT-37 cells (AID 1347094); also: potency is read from the fitted curve at half-maximal effect
Summary of the method: (§1)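 Following a 5-hour attachment period, cells at 500-1,000/well received compounds and were cultured for 48 hours. CellTiter-Glo was added and luminescence read to estimate viable, metabolically active cells.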

[4] = qHTS of pediatric cancer cell lines to identify multiple opportunities for drug repurposing: Primary screen for NB-EBc1 cells (AID 1347095); also: potency is read from the fitted curve at half-maximal effect
Summary of the method: as §1

[5] = qHTS of pediatric cancer cell lines to identify multiple opportunities for drug repurposing: Primary screen for U-2 OS cells (AID 1347096); also: nearly all actives have a fitted effect of over 50% in size
Summary of the method: (§2)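 Viability after 48 h compound treatment at 37C, 500-1,000 cells/well, read as ATP luminescence with CellTiter-Glo. Primary screens used 11-point (MIPE, 0.78 nM-46 µM) or 8-point (NPC, 0.59 nM-46 µM) final concentrations; follow-up screens used 11-point dilutions.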

[6] = qHTS of pediatric cancer cell lines to identify multiple opportunities for drug repurposing: Primary screen for SK-N-SH cells (AID 1347098); also: nearly all actives have a fitted effect of over 65% in size; also: potency is read from the fitted curve at half-maximal effect
Summary of the method: (§3)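 Cells (500-1,000/well) rested 5 h, then received compounds for 48 h; metabolically active cells were measured by CellTiter-Glo luminescence. Final concentrations spanned up to 46 µM (MIPE, 11-point) or 0.59 nM-46 µM (NPC, 8-point) in primary screens, 11-point in follow-ups.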

[7] = qHTS of pediatric cancer cell lines to identify multiple opportunities for drug repurposing: Primary screen for NB1643 cells (AID 1347099); also: nearly all actives have a fitted effect of over 50% in size; also: potency is read from the fitted curve at half-maximal effect
Summary of the method: as §1

[8] = qHTS of pediatric cancer cell lines to identify multiple opportunities for drug repurposing: Primary screen for LAN-5 cells (AID 1347100); also: potency is read from the fitted curve at half-maximal effect
Summary of the method: as §2

[9] = qHTS of pediatric cancer cell lines to identify multiple opportunities for drug repurposing: Primary screen for BT-12 cells (AID 1347101); also: nearly all actives have a fitted effect of over 25% in size; also: potency is read from the fitted curve at half-maximal effect
Summary of the method: as §3

[10] = qHTS of pediatric cancer cell lines to identify multiple opportunities for drug repurposing: Primary screen for Saos-2 cells (AID 1347097); also: nearly all actives have a fitted effect of over 40% in size; also: potency is read from the fitted curve at half-maximal effect
Summary of the method: as §1

Measured: Potency

NC(=O)c1ccc(I)c([N+](=O)[O-])c1
inactive: [3] | [4] | [5] | [6] | [7] | [8] | [9]
active: [1] 18.7 µM | [2] 3.72 µM

O=C(O)COCCN1CCN(C(c2ccccc2)c2ccc(Cl)cc2)CC1 (stereo unspecified)
inactive: [1] | [2] | [3] | [4] | [5] | [6] | [7] | [8] | [9]

Cc1cc(-c2ccc(CC(=O)Nc3ccc(-c4cccnc4)cc3)cc2)ccn1
inactive: [3]
active: [1] 23.5 µM | [2] 9.35 µM

Nc1ccc(S(=O)(=O)Nc2ccnn2-c2ccccc2)cc1
inactive: [1] | [2] | [3] | [4] | [5] | [10] | [6] | [7] | [8] | [9]

Cc1cc2c(C(C)C)c(O)c(O)c(C=O)c2c(O)c1-c1c(C)cc2c(C(C)C)c(O)c(O)c(C=O)c2c1O
inactive: [5]
active: [1] 23.5 µM | [2] 5.96 µM and 9.35 µM | [3] 15.5 µM and 24.3 µM | [4] 3.76 µM and 2.96 µM | [7] 8.41 µM and 7.43 µM | [8] 3.35 µM and 11.8 µM | [9] 13.8 µM and 19.3 µM

Cc1csc(NC(=O)c2sc3nc4c(c(C(F)(F)F)c3c2N)CCC4)n1
active: [1] 1.18 µM | [3] 8.63 µM
inactive: [2] | [4] | [5] | [8] | [9]

CC(C)(C)NCC(O)c1ccc(O)c(CO)c1 (stereo unspecified)
inactive: [1] | [2] | [3] | [4] | [5] | [10] | [6] | [7] | [8] | [9]

CN(C(=O)c1ccc(F)cc1C(F)(F)F)C1CCN(c2nnc(-c3ccnn3C)c3ccccc23)CC1
inactive: [3] | [4] | [5] | [8]
active: [1] 11.8 µM | [2] 0.332 µM | [7] 4.18 µM | [9] 21.7 µM

Cc1cnc(NC(=O)C2=C(O)c3ccccc3S(=O)(=O)N2C)s1
inactive: [1] | [2] | [3] | [4] | [5] | [10] | [6] | [7] | [8] | [9]

Cc1cccc(-c2nn(C(=S)Nc3ccccc3)cc2-c2ccnc3ccccc23)n1
inactive: [1] | [2] | [3] | [4] | [5] | [6] | [7] | [8]

NC(=O)C1CCCc2c1[nH]c1ccc(Cl)cc21 (stereo unspecified)
inactive: [3] | [4] | [5] | [8] | [9]
active: [1] 23.5 µM | [2] 26.4 µM

CC(=O)Oc1ccccc1C(=O)O
inactive: [1] | [2] | [3] | [4] | [5] | [10] | [6] | [7] | [8] | [9]

Oc1cccc(-c2nc(N3CCOCC3)c3oc4ncccc4c3n2)c1
active: [1] 2.15 µM | [2] 0.0481 µM | [3] 0.444 µM | [4] 191 nM | [10] 340 nM | [6] 0.879 µM | [7] 0.215 µM | [8] 960 nM

NC(=O)c1cnccn1
inactive: [1] | [2] | [3] | [4] | [5] | [10] | [6] | [7] | [8] | [9]

COc1cc2c(cc1OC)CN(CCc1ccc(NC(=O)c3cccc4c(=O)c5cccc(OC)c5[nH]c34)cc1)CC2
active: [1] 4.69 µM | [2] 10.5 µM | [6] 12.1 µM | [7] 7.43 µM
inactive: [3] | [4] | [5] | [10] | [8] | [9]

COc1cc2nccc(Oc3ccc(NC(=O)NC4CC4)c(Cl)c3)c2cc1C(N)=O
inactive: [5]
active: [1] 0.469 µM | [2] 0.935 µM | [3] 1.37 µM | [4] 93.5 nM | [6] 1.52 µM | [7] 2.96 µM | [8] 372 nM | [9] 6.85 µM

N[C@@H]1CONC1=O
inactive: [1] | [2] | [3] | [4] | [5] | [10] | [6] | [7] | [8] | [9]

Cc1ccccc1C(OCCN(C)C)c1ccccc1 (stereo unspecified)
inactive: [1] | [2] | [3] | [4] | [5] | [7] | [8] | [9]

COc1ccc(-c2ccc3c(N4CCOC[C@H]4C)nc(N4CCOC[C@H]4C)nc3n2)cc1CO
active: [1] 0.0235 µM | [2] 0.0047 µM | [3] 0.0544 µM | [4] 33.2 nM | [10] 469 nM
inactive: [6]

COc1nc(-c2ccc3c(c2)OCO3)n(-c2ccc(NC(=O)CSc3ccccc3)cc2)n1
inactive: [1] | [2] | [3] | [4] | [5] | [6] | [7] | [8] | [9]

O=c1n(CCCN2CCN(c3cccc(Cl)c3)CC2)nc2ccccn12
inactive: [1] | [2] | [3] | [4] | [5] | [6] | [7] | [8] | [9]

OC(CCN1CCCCC1)(c1ccccc1)C1CC2C=CC1C2 (stereo unspecified)
inactive: [1] | [2] | [3] | [4] | [5] | [10] | [6] | [7] | [8] | [9]

Oc1ccc(C2CNCCc3c2cc(O)c(O)c3Cl)cc1 (stereo unspecified)
inactive: [1] | [2] | [3] | [4] | [5] | [10] | [6] | [7] | [8] | [9]

O=C(Nc1nc2ccccc2n1CCN1CCOCC1)c1cccc([N+](=O)[O-])c1
active: [1] 3.72 µM | [2] 3.32 µM | [3] 7.69 µM | [4] 7430 nM | [6] 24.1 µM | [7] 7.43 µM | [8] 3720 nM | [9] 21.7 µM
inactive: [5]

CCC(C)N(C)C(=O)c1cc2ccccc2c(-c2ccccc2Cl)n1 (stereo unspecified)
inactive: [1] | [2] | [3] | [4] | [5] | [8]

CC(C)NCC(O)COc1ccc(COCCOC(C)C)cc1 (stereo unspecified)
inactive: [1] | [2] | [3] | [4] | [5] | [10] | [6] | [7] | [8] | [9]

CC(C=CC1=C(C)CCCC1(C)C)=CC=CC(C)=CC(=O)O
inactive: [3] | [4] | [5] | [6] | [8] | [9]
active: [1] 14.8 µM and 296 nM | [2] 8.33 µM and 1.48 µM

C[C@]12CCC(=O)C=C1CC[C@@H]1[C@@H]2[C@@H](O)C[C@@]2(C)[C@H]1CC[C@]2(O)C(=O)CO
inactive: [1] | [2] | [3] | [4] | [5] | [10] | [6] | [7] | [8] | [9]

CCCCNc1cc(C(=O)O)cc(S(N)(=O)=O)c1Oc1ccccc1
inactive: [1] | [2] | [3] | [4] | [5] | [10] | [6] | [7] | [8] | [9]

CCn1cc(C(=O)O)c(=O)c2cc(F)c(N3CCNC(C)C3)c(F)c21 (stereo unspecified)
inactive: [1] | [2] | [3] | [4] | [5] | [8] | [9]

Cc1[nH]c(=O)c(C#N)cc1-c1ccc2nccn2c1
inactive: [1] | [2] | [3] | [4] | [5] | [10] | [6] | [7] | [8] | [9]

Cc1ccc(-n2nc(C(C)(C)C)cc2NC(=O)Nc2ccc(OCCN3CCOCC3)c3ccccc23)cc1
active: [1] 4.69 µM | [2] 0.662 µM | [6] 0.541 µM
inactive: [3] | [4] | [5] | [8]

CCc1ccc(CCOc2ccc(CC3SC(=O)NC3=O)cc2)nc1 (stereo unspecified)
inactive: [1] | [2] | [3] | [4] | [5] | [10] | [6] | [7] | [8] | [9]

O=C(O)CCc1ccc(NCc2cccc(Oc3ccccc3)c2)cc1
inactive: [1] | [2] | [3] | [4] | [5] | [6] | [7] | [8] | [9]

CCC(C)n1ncn(-c2ccc(N3CCN(c4ccc(OC[C@H]5CO[C@](Cn6cncn6)(c6ccc(Cl)cc6Cl)O5)cc4)CC3)cc2)c1=O (stereo partly specified)
inactive: [1] | [3] | [5] | [10] | [6] | [7]
active: [2] 1.48 µM | [4] 1050 nM

Clc1cccc(Cl)c1NC1=NCCN1
inactive: [1] | [2] | [3] | [5] | [10] | [6] | [7] | [8] | [9]

C[C@@H]1CN(Cc2ccc(F)cc2)[C@@H](C)CN1C(=O)c1cc2c(C(=O)C(=O)N(C)C)cn(C)c2cc1Cl
inactive: [3]
active: [1] 14.8 µM | [2] 0.0372 µM | [7] 2.64 µM

Cc1cccc(-c2[nH]c(C(C)(C)C)nc2-c2ccc3nccnc3c2)n1
active: [1] 14.8 µM | [2] 10.5 µM | [3] 19.3 µM | [10] 1660 nM | [7] 16.6 µM | [9] 24.3 µM
